Bioassay records from PubChem BioAssay.
This excerpt belongs to a sample that is enriched for hits.
NOMO-1 viab: NOMO-1 AML cell viability reduction, primary screen, STK33 inhibitor project, CellTiter-Glo luminescence; 37,000 tested, 7.5% active; inhibition, % (concentration not given with the values); NOMO-1 AML viability, 72 h; in the data active means inhibition above about 80%; inconclusive means no clear call, values can overlap the other calls
PD-1 reversal: activators reversing PD-1 mediated T-cell inhibition, primary screen, luminescence, primary human CD4 T cells, PD-L1 beads | CellTiter-Glo 96 h | activation, % (no concentration beside the values) | 29,000 tested, under 10 active | AID 2316, 2010; call rule not given here;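 further: 0% = median vehicle wells and 100% = positive control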
STK33 kin inh: STK33 kinase inhibitors, primary screen, biochemical, luminescence, ADP-Glo, MBP substrate; Serine/threonine-protein kinase 33 (Homo sapiens), Q9BYT3; inhibition, % at 12.5 µM; 27,000 tested, 0.44% active; AID 2322, 2010; in the data active means inhibition above about 20%; inconclusive means no clear call, values can overlap the other calls
Target sequence (Q9BYT3 whole entry, looked up): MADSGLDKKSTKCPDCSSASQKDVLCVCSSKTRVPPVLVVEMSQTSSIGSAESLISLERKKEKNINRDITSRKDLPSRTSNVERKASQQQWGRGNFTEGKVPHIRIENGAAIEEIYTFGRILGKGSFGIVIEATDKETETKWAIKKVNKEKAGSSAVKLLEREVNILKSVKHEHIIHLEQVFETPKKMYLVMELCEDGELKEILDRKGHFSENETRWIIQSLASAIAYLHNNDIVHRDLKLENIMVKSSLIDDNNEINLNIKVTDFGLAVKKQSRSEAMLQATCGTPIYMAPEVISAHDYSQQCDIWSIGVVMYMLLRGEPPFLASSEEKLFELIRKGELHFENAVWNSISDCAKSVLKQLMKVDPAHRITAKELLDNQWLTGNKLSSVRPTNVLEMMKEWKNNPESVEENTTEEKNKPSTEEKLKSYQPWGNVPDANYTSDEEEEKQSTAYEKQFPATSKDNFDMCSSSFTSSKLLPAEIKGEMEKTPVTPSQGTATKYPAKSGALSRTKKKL
* hit, by the source's call; ? = inconclusive; nt = not tested or not shown.

SMILES	NOMO-1 viab	PD-1 reversal	STK33 kin inh
C[C@H](CO)N1C[C@H](C)[C@H](CN(C)Cc2ccc(C(F)(F)F)cc2)Oc2ccc(NC(=O)c3ccncc3)cc2CC1=O	32	-2	3
COc1cc([C@@H]2c3cc4c(cc3[C@H](O)[C@H]3COC(=O)[C@H]23)OCO4)cc(OC)c1OC	113*	nt	1
COc1ccc(-c2cc3ccccc3oc2=O)cc1NC(=O)COc1ccc(C(C)(C)C)cc1	29	3	-3
Cc1ccc(NC(=O)c2ccc(OCC(=O)Nc3ccc(Oc4ccccc4)cc3)cc2)c(C)c1	13	nt	0
O=C(N1CCOCC1)[C@@]1(Cc2ccccc2)COC(c2ccc(OCCCO)cc2)=N1	nt	nt	-7
CC(=O)Nc1ccc(NC(=O)CN(c2ccc(F)cc2)S(C)(=O)=O)cc1	10	3	5
O=C(COc1ccccc1[N+](=O)[O-])Nc1ccc(O)c(-c2nc3ccccc3s2)c1	79	nt	5
Oc1ccc(Br)cc1CNc1nc2ccccc2[nH]1	17	-1	1
O=C(O)c1cc(=O)c2c(O)cccc2o1	5	0	nt
COc1ccc(-c2nc(SCC(=O)Nc3ccc(Br)c(C)c3C)n[nH]2)cc1	18	-2	-1
Cc1ccc(NC(=O)c2ccc(CSc3nnc(-c4ccc(NC(=O)c5ccccc5Cl)cc4)n3C)cc2)cc1	20	-1	4
Cc1cc(C)cc(NC(=O)c2ccc(CSc3nnc(-c4cccc([N+](=O)[O-])c4)n3C)cc2)c1	48	-1	2
O=c1c(Cc2ccc(Br)cc2)csc2ccccc12	12	0	nt
C[C@H]1CN([C@@H](C)CO)C(=O)c2cc(NS(C)(=O)=O)ccc2O[C@H]1CN(C)Cc1ccc(Cl)c(Cl)c1	14	-1	-1
COc1ccc(NC(=O)Nc2cccc3c2O[C@@H](CN(C)S(=O)(=O)c2ccc(OC)cc2)[C@H](C)CN([C@H](C)CO)C3=O)cc1	16	-2	nt
COC(=O)c1cc(NC(=O)COc2ccc(I)cc2)cc(C(=O)OC)c1	10	nt	3
C[C@@H]1CCCCO[C@@H](CN(C)S(=O)(=O)c2ccc(Cl)cc2)[C@@H](C)CN([C@H](C)CO)C(=O)c2cc(NC(=O)c3ccccc3)ccc2O1	88*	-4	-3
O=C(O)CNc1ncnc2oc(-c3ccccc3)c(-c3ccccc3)c12	10	-5	43*
NC(=O)c1c(NC(=O)C(Cc2ccccc2)N2C(=O)c3ccccc3C2=O)sc2c1CCCC2 (stereo not given)	18	nt	0
C=CCN1C(=O)C(O)(CC(=O)c2ccc(C)o2)c2ccccc21 (stereo not given)	27	nt	7
COc1cc(O)c(Cc2ccccc2O)c(O)c1C(=O)CCc1ccccc1	114*	0	-5
COc1ccc(S(=O)(=O)NC2(C(=O)O)CCCCC2)cc1	3	2	-1
C[C@H](CO)N1C[C@H](C)[C@H](CN(C)Cc2ccc(Oc3ccccc3)cc2)Oc2ccc(NC(=O)Nc3ccc(F)cc3)cc2CC1=O	98*	-3	0
COc1cc(CC(C)C(C)Cc2ccc(O)c(OC)c2)ccc1O (stereo not given)	121*	-12	2
COc1ccc(S(=O)(=O)Nc2ccc3c(c2)CC(=O)N([C@@H](C)CO)C[C@H](C)[C@H](CN(C)Cc2ccc(Oc4ccccc4)cc2)O3)cc1	28	4	5
SMILES	NOMO-1 viab	PD-1 reversal	STK33 kin inh
COc1ccccc1NC(=O)CSC1=NC(c2ccccc2)CC(=O)N1 (stereo not given)	51	-2	2
C[C@@H]1CN([C@H](C)CO)C(=O)c2cccc(NC(=O)Nc3ccc(F)cc3)c2O[C@H]1CN(C)Cc1ccc(Cl)c(Cl)c1	96*	-3	nt
Cc1ccccc1N1C(=O)CC(SCC(=O)Nc2ccccc2)C1=O (stereo not given)	15	nt	2
O=C(CSc1nnc(-c2ccc(Br)cc2)o1)c1ccc([N+](=O)[O-])cc1	17	nt	-5
C[C@@H]1CN([C@H](C)CO)C(=O)c2cc(NC(=O)NC3CCCCC3)ccc2O[C@H]1CN(C)Cc1ccc(-c2ccccc2)cc1	?	-4	nt
COc1cc(O)c(C(=O)/C=C/c2ccc(O)c(OC)c2)c(OC)c1	74	nt	51*
CC(=O)NCCCN(CCCCN(CCCNC(=O)/C=C/c1ccc(O)cc1)C(C)=O)C(=O)/C=C/c1ccc(O)cc1	-1	2	40*
C[C@@H]1CN([C@@H](C)CO)C(=O)c2cc(NC(=O)Nc3ccc(C(F)(F)F)cc3)ccc2O[C@@H]1CN(C)S(=O)(=O)c1cccs1	109*	-3	3
COc1ccc(-c2nc3cc(C(C)C)ccc3o2)cc1NC(=O)COc1ccccc1C	106*	0	0
Cc1cc(C)nc(N/C(=N/S(=O)(=O)c2ccc(Br)cc2)N2CCC(C)CC2)n1	15	-1	nt
C[C@@H]1CN([C@H](C)CO)C(=O)Cc2cc(NC(=O)Nc3ccc(C(F)(F)F)cc3)ccc2O[C@H]1CN(C)Cc1ccc(Oc2ccccc2)cc1	112*	nt	2
C[C@H](CO)N1C[C@H](C)[C@@H](CN(C)C(=O)Nc2ccccc2)Oc2c(NC(=O)c3nc4ccccc4s3)cccc2C1=O	14	-2	nt
CC(C)(O[C@@H]1O[C@H](CO)[C@@H](O)[C@H](O)[C@H]1O)[C@@H]1Oc2cc3oc(=O)ccc3cc2[C@H]1O	7	0	-3
Cc1ccc(S(=O)(=O)N2CCC(C#N)C(=O)c3ccccc32)cc1 (stereo not given)	9	-1	nt
CC(C)(C)C1CCc2c(sc3ncn(CC(=O)NCc4ccco4)c(=O)c23)C1 (stereo not given)	25	-1	0
O=C(CN1C(=O)c2ccccc2S1(=O)=O)Nc1ccc2c(c1)OCCO2	-8	nt	-1
COC(=O)c1ccccc1NC(=O)CN(c1ccc(C)c(Cl)c1)S(C)(=O)=O	29	0	-6
c1cnc(SCCCCOc2ccc3c(c2)CCC3)nc1	35	2	-4
Cc1c(C)c(C)c(CSc2ccccc2N)c(C)c1C	91*	-2	nt
CN1C(C(=O)c2ccccc2)C(=O)c2ccccc2S1(=O)=O (stereo not given)	64	-1	nt
CCc1cccc2c(C(C(=O)c3ccccc3)c3c[nH]c4c(CC)cccc34)c[nH]c12	111*	-1	nt
C[C@@H]1CN([C@@H](C)CO)C(=O)c2cc(NS(=O)(=O)c3ccc(Cl)cc3)ccc2O[C@@H]1CN(C)Cc1ccc(-c2ccccc2)cc1	123*	0	nt
COC(=O)c1cccc(NC(=O)CN(c2ccc(I)cc2)S(C)(=O)=O)c1C	100*	0	2
Cc1ccc(S(=O)(=O)Nc2ccc(Br)cc2CNc2nc3ccccc3n2C)cc1	23	nt	-2
O=C(COc1ccc([N+](=O)[O-])cc1)Nc1cccc(O)c1	3	1	0
Cc1cc(C)c(C)c(S(=O)(=O)NCc2ccc(C(=O)Nc3ccncc3)cc2)c1C	103*	-9	-7
COc1ccc(S(=O)(=O)Nc2cccc3c2O[C@@H](CN(C)Cc2ccc(Cl)c(Cl)c2)[C@@H](C)CN([C@H](C)CO)C3=O)cc1	115*	-3	nt
C[C@@H]1CN([C@H](C)CO)C(=O)Cc2cc(NC(=O)Nc3cccc4ccccc34)ccc2O[C@H]1CN(C)Cc1ccccc1	8	nt	3
